From the OligoGym collection come the findings set out here.
Also: reference of the scale not given here.

The first assay deals with SC5DL. Nature of the assay: pooled miR-30 sensor sort-seq; sequence = guide strand. The settings on record: shRNA.
In turn, TTATTAAGCACAATGATTCTTA showed a sensor-assay potency score (higher = more potent) of -0.0651.

With AAGACTAATAGCTTGTCGGAAG, the sensor-assay potency score (higher = more potent) is -1. As to TTTACTATGTATCTTGACTGTA, the sensor-assay potency score (higher = more potent) is -0.0112.

Sequence TTGAATGAGCCGCCAATCCTAT gave a sensor-assay potency score (higher = more potent) of -0.95. As to TTTCATTAATGCATGATCGAAG, the sensor-assay potency score (higher = more potent) is -0.355. Still for that read-out and setting: to TAAAAAAATAGTAATCTGCAAC belongs -0.802; to TTACTATGTATCTTGACTGTAT, 0.237; to TAAACTTAATCTCTCGACGGAC, -0.573. On the same count and under the same terms, to TATATGGTAAGGTAGACTCTGA belongs -0.406; to TTGAAGAATTAACCATTCCTGA, -0.422.

In turn, TATCATTATCATACCAACGTTG gave a sensor-assay potency score (higher = more potent) of -0.725. On the same count and under the same terms, as for TTAACCAAGATGTACAGACTTA, the figure is -0.113.

The target of another assay is SCAF4. The description is as above. The settings on record: shRNA.
Turning to TAGTACTGCAAACACTTGCAGT, the sensor-assay potency score (higher = more potent) was -0.842. Same read-out and setting: as for TACTATTTGAACTACATGCTTA, the figure is 0.0032; as for TTTAATAGCAGCTTTAGTGATG, -0.529.

The sequence TAACTGAGCTGTGATAGCCTGA displayed a sensor-assay potency score (higher = more potent) of -0.339. On the same count and under the same terms, to TTGTTCTACTTCCATTTCCTGC belongs -0.925.
